# Experimental data taken from the supplement of paper PMC6411743.
# ± gives the standard deviation of the averaged measurements. Targets with the largest changes are over-represented here; the source holds about 5,400 in all.
# Compound: Nc1nc2c(ncn2[C@@H]2O[C@H](COP(=O)(O)OP(=O)(O)OP(=O)(O)O)[C@@H](O)[C@H]2O)c(=O)[nH]1 [guanosine triphosphate]
# Test: NP40-soluble protein abundance relative to vehicle (solubility fold change) (ratio); higher = more soluble protein in presence of GTP
# Settings: concentration: 0.5mM
# Outline: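 Values are fold changes against the detergent-processed vehicle, based on vsn-normalised intensities. Jurkat crude lysate was treated at eight concentrations from 0.1 to 10 mM (10 min at room temperature, then 3 min at 37 °C), solubilised with 0.8% NP40 and benzonase, ultracentrifuged and analysed by TMT-labelled LC-MS/MS over three independent experiments.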
# Sequence of UniProt Q6IBS0 (Q6IBS0 whole entry): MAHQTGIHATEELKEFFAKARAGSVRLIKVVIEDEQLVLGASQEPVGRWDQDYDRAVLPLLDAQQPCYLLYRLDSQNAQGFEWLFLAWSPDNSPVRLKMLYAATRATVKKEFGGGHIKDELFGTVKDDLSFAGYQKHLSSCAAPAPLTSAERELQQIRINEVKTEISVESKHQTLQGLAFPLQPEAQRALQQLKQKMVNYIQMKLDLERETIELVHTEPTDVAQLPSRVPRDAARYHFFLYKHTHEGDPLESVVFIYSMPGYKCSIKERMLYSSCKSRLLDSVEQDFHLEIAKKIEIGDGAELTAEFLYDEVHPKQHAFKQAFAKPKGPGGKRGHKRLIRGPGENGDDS
# Sequence of UniProt Q12872 (Q12872 whole entry): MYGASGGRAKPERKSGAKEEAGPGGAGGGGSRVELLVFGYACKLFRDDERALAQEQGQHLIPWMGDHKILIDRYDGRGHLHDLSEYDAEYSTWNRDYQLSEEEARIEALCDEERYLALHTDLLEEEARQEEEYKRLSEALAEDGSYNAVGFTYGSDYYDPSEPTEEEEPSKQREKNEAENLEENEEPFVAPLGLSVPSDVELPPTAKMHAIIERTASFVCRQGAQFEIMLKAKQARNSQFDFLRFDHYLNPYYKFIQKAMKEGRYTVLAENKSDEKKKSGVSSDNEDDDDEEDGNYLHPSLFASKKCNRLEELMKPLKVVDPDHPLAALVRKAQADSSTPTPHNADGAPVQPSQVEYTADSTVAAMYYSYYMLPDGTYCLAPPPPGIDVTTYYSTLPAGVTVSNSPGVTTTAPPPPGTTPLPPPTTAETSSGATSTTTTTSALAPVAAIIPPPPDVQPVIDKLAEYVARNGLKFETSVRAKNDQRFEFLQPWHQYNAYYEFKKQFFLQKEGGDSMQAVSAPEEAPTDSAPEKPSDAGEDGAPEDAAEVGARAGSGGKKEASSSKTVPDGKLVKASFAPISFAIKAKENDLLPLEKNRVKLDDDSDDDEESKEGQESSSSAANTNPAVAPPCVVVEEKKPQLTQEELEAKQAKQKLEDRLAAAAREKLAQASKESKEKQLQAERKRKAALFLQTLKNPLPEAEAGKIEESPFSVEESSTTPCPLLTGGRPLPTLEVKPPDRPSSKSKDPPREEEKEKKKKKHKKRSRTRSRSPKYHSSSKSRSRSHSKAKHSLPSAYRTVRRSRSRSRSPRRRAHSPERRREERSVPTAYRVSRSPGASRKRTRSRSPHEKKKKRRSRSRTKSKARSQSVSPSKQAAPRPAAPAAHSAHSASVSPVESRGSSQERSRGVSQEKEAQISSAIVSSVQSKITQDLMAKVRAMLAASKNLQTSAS
# Sequence of UniProt P60228 (P60228 whole entry): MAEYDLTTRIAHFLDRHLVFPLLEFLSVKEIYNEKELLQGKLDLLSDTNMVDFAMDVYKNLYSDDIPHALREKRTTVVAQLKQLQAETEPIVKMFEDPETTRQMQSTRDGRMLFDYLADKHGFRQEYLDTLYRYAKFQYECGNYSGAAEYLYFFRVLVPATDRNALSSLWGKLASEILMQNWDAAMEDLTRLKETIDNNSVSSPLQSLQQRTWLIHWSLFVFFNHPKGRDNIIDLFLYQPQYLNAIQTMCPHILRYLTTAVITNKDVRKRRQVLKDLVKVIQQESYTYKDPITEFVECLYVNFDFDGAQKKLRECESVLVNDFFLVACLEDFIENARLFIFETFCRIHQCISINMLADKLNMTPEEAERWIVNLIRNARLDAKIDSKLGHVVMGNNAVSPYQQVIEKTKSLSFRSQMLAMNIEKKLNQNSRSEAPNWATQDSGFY
# Sequence of UniProt Q14444 (Q14444 whole entry): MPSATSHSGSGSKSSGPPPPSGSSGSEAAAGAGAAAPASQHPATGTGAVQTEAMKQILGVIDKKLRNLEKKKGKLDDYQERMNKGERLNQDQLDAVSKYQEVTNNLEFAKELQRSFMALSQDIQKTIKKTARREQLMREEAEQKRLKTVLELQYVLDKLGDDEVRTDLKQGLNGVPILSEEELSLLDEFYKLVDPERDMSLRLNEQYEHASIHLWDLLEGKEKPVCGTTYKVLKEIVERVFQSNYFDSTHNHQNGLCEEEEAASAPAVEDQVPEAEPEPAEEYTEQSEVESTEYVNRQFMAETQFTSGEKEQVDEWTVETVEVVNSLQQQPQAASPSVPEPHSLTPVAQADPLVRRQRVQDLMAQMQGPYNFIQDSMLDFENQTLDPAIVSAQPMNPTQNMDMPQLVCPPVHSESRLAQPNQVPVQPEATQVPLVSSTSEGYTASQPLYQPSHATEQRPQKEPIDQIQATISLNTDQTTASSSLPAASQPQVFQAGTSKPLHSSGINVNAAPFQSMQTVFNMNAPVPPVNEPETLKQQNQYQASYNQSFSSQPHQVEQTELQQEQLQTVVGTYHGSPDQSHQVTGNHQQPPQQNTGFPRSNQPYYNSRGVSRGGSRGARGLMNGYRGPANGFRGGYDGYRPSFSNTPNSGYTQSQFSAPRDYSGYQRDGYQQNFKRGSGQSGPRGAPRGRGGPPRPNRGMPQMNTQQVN
# Sequence of UniProt Q15024 (Q15024 whole entry): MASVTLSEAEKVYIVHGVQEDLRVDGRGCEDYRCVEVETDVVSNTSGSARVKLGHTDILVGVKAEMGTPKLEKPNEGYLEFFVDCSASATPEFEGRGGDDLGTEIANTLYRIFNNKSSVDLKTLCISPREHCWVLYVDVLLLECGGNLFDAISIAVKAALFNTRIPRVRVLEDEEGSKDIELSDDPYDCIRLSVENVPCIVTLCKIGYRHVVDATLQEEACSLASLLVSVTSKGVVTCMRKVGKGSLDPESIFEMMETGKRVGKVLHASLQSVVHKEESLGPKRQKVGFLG
# Sequence of UniProt Q8TC12 (Q8TC12 whole entry): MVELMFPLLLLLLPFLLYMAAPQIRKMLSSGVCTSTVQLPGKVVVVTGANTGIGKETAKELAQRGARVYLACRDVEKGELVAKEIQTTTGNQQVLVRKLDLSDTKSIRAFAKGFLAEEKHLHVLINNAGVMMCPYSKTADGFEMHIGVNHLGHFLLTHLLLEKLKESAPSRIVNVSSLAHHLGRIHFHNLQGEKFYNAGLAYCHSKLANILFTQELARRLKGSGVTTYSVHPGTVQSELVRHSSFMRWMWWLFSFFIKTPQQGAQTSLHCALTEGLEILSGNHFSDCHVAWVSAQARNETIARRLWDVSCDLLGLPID
# Sequence of UniProt Q92499 (Q92499 whole entry): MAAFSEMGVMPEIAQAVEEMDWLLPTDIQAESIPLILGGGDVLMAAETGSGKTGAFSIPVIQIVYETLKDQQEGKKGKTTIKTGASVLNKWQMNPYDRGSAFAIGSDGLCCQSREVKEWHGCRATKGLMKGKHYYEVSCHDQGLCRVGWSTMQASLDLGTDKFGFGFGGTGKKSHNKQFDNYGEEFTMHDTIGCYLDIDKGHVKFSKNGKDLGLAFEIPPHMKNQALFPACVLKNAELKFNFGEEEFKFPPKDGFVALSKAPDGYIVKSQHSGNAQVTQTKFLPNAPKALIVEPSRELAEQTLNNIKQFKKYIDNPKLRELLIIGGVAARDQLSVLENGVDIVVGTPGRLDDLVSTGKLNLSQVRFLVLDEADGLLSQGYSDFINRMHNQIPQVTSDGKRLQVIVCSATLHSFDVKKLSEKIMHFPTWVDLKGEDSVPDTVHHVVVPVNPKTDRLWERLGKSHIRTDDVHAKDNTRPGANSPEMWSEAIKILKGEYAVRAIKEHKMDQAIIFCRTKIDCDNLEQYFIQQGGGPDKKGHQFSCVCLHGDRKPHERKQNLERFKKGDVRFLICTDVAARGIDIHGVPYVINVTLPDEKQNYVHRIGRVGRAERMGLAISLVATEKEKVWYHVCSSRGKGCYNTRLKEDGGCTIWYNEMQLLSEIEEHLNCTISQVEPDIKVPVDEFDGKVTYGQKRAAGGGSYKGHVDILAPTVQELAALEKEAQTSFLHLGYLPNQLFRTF
# Sequence of UniProt Q86W42 (Q86W42 whole entry): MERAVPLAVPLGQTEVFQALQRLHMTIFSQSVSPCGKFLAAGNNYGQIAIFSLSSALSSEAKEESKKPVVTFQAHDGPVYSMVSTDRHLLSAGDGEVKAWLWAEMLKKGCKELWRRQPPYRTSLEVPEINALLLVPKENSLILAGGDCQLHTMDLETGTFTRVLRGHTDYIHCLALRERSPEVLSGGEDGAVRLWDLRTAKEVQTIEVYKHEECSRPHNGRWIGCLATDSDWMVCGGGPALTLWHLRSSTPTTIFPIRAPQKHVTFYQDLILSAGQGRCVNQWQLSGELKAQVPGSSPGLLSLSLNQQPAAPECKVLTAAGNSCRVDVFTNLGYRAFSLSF
# Sequence of UniProt Q86Y37 (Q86Y37 whole entry): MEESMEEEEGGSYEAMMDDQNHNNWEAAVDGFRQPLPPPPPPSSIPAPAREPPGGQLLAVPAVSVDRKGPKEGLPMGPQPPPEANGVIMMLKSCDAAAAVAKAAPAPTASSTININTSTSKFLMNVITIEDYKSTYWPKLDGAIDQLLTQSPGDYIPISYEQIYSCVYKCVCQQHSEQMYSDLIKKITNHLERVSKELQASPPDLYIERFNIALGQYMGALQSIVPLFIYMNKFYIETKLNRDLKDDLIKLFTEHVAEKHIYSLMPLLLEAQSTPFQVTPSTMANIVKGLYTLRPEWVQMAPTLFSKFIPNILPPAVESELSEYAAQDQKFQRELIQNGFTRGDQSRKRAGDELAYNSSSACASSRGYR
# Sequence of UniProt Q86WR0 (Q86WR0 whole entry): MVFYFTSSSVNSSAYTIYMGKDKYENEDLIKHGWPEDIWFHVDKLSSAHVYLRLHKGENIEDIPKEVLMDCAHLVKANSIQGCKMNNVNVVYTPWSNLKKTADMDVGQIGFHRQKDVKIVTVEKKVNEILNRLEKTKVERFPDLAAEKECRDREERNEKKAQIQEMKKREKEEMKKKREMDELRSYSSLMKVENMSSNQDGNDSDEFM
# Sequence of UniProt Q16864 (Q16864 whole entry): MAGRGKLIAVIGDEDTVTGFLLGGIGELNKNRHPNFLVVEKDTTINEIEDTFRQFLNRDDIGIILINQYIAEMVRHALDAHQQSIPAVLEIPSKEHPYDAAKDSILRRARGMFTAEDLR
row,Target,NP40-soluble protein abundance
1,UniProt P55072,1.05 ± 0.064
2,YRDC (UniProt Q86U90),0.952 ± 0.022
3,UniProt Q86U86|Q86U86-8|Q86U86-2|Q86U86-4|Q86U86-5|Q86U86-7|Q86U86-9,1.14 ± 0.078
4,UniProt Q5K651|C9JKF1,1.07 ± 0.021
5,UniProt Q7Z3B4|Q7Z3B4-3,1 ± 0.021
6,UniProt Q16630|Q16630-2,1.64 ± 0.098
7,AARS2 (UniProt Q5JTZ9),1.02 ± 0.046
8,UniProt Q10567|Q10567-2|Q10567-3,0.927 ± 0.032
9,UniProt Q12872|Q12872-2,1.04 ± 0.027
10,PSMD2 (UniProt Q13200),1.1 ± 0.11
11,UniProt Q86Y37|Q86Y37-4,0.923 ± 0.074
12,UniProt Q16864|Q16864-2,0.931 ± 0.05
13,LEMD2 (UniProt Q8NC56),1.22 ± 0.11
14,UniProt Q13428|Q13428-3|Q13428-4|Q13428-7,1.01 ± 0.085
15,DHX9 (UniProt Q08211),1.13 ± 0.16
16,THOC7 (UniProt Q6I9Y2),1.15 ± 0.095
17,DDX1 (UniProt Q92499),1.02 ± 0.066
18,EDC4 (UniProt Q6P2E9),1 ± 0.037
19,P86790|P86791 (UniProt P86791+P86790),1.06 ± 0.072
20,RAB8A (UniProt P61006),0.95 ± 0.039

row,Target,NP40-soluble protein abundance
1,MBLAC2 (UniProt Q68D91),1.03 ± 0.1
2,SNW1 (UniProt Q13573),0.94 ± 0.064
3,UniProt Q13427|E9PG73,1.11 ± 0.12
4,UniProt Q63HQ0,0.935 ± 0.056
5,MLKL (UniProt Q8NB16),0.962 ± 0.052
6,UniProt P62277,0.964 ± 0.11
7,EXOSC7 (UniProt Q15024),1.01 ± 0.071
8,CCDC25 (UniProt Q86WR0),0.939 ± 0.057
9,UniProt P60228,1.08 ± 0.061
10,UniProt Q86W42|Q86W42-2,1.35 ± 0.28
11,UniProt Q6UXH1|Q6UXH1-4|Q6UXH1-5|Q6UXH1-6,0.941 ± 0.046
12,UniProt Q14103-3|D6RF44|Q14103-4,0.946 ± 0.094
13,MTM1 (UniProt Q13496),1.08 ± 0.088
14,UniProt Q7KZN9|Q7KZN9-2,1.05 ± 0.11
15,KPNB1 (UniProt Q14974),0.988 ± 0.03
16,RDH11 (UniProt Q8TC12),0.985 ± 0.024
17,TWF2 (UniProt Q6IBS0),1.09 ± 0.049
18,PDCD6IP (UniProt Q8WUM4),0.957 ± 0.053
19,UniProt Q14444|Q14444-2,0.994 ± 0.098
